Test results: PubChem BioAssay
Results filed as inconclusive are left out. Active and inactive are the calls of the source. Cut-off read from the data, not from the text of the source, unless noted: active = inhibition above about 30%; inactive = the rest.

Tests used:
[1] = Her2 expression decrease, cell viability multiplex – SKBR3 breast tumor cells, AlphaScreen, ATP viability, primary screen (AID 461;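 active = Her2 level under about 52% in both replicate screens, with viability over 70% of control, limit read from the data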;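 for Her2 level: lower value means less Her2 protein in the cells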;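 for viability: percent of carrier control wells set as 100% viability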); settings: SKBR3 Her2 protein level, 18-24 h, measured here: SKBR3 viability, ATP luminescence, at 10 µM
[2] = biological target: Receptor tyrosine-protein kinase erbB-2 (Homo sapiens) (UniProt P04626); experiment: as above; settings: 18-24 h, at 10 µM, stronger effect = lower value
[3] = reduced viability of SK-BR-3 breast cancer cells – cell-based, 24 h, human, pilot screen (AID 572;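 active = viability at or below 10% of carrier control in both of two separate runs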;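 note: compound exposure lasted between 18 and 24 h rather than exactly 24 h; 100% = carrier-treated control wells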); settings: SK-BR-3 viability, CellTiter-Glo luminescence, at 10 µM, stronger effect = lower value
[4] = H69AR cell proliferation blockers – human, duplicate replicates, primary screen (AID 580;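 active = viability at or under a set limit in both replicates, limit being median viability minus 3 SD, cut at about 48% in these data, passing the limit was not always enough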;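 note: 100% = mean luminescence of untreated wells and 0% = no signal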); settings: H69AR lung tumor cells viability, ATP luminescence, 72 h; at 10 µM; stronger effect = lower value
[5] = MRP1 drug-resistance reversers in H69AR cells – cell-based, doxorubicin co-treatment, pilot screen (AID 601;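 active = viability loss from added drug above about 55%, and viability with drug at most 40%, in both replicates, limit read from the data, passing the limit was not always enough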); settings: CellTiter-Glo, 72 h, at 10 µM; for differential viability (reversal): stronger effect = higher value
[6] = yeast transport mutant growth inhibition pilot in 384-well plates, post-Golgi transport modulator project (AID 636; in the data active = inhibition above about 31%); settings: absorbance 615 nm, about 18 h, stronger effect = higher value
[7] = growth suppression of yeast trafficking mutant, preliminary HTS, modulators of trafficking downstream of Golgi apparatus project, 1536-format plate, OD 615 nm (AID 637); settings: yeast transport mutant growth, absorbance 615 nm, 18 h; stronger effect = higher value
[8] = S. cerevisiae growth inhibition in permissive medium (OD615), pilot counter-assay for S. cerevisiae lifespan shortening project, permissive growth control (AID 705;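 active = growth inhibition above 25% in both replicates, a cutoff set 3 SD above the mean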); settings: OD615, 24 h, at 10 µM, stronger effect = higher value
[9] = S. cerevisiae growth inhibition in restrictive medium, OD615, pilot screen, restrictive growth control, yeast lifespan reduction project (AID 706;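 active = growth inhibition above a set limit, 3 SD over mean compound inhibition, in both replicates, cut at about 43% in these data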;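 note: modified DeaD lifespan yeast strain shifted to restrictive glucose medium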); settings: OD615, 48 h, at 10 µM, stronger effect = higher value
[10] = doxorubicin toxicity protection in MRP-1 cells – H69AR cells, CellTiter-Glo, duplicate, MRP-1 activator project, pilot screen (AID 807;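 active = viability increase at or above a cutoff of the median across tested compounds plus 3 SD, cut at about 8.5% in these data, passing the limit was not always enough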;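 note: compound pretreatment 18-22 h then 72 h combined with doxorubicin; 0% = doxorubicin alone and 100% = vehicle without doxorubicin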); settings: H69AR viability with doxorubicin, CellTiter-Glo luminescence; at 10 µM; stronger effect = higher value
[11] = viability of HCT116 without oncogenic beta-catenin – human colon tumor cells, pilot screen (AID 823;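 active = cell viability at or below a set limit in both duplicate runs, the limit being the all-compound median minus 4 SD, cut at about 23% in these data, passing the limit was not always enough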;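 note: 0% = wells killed by 20 µM Hyamine and 100% = untreated DMSO cell wells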); settings: HCT116 beta-catenin knockout viability, CellTiter-Glo, 60 h; at 10 µM; stronger effect = lower value
[12] = viability of PTEN-null HCT116 cells – cell-based, HCT116 clonal line, CellTiter-Glo, pilot screen (AID 824;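 active = viability at or below 27.92% in each of two runs, the all-compound median minus 4 SD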;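 note: 0% = 20 µM Hyamine control and 100% = vehicle cell control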); settings: HCT116 PTEN-deleted viability, 60 h, at 10 µM, stronger effect = lower value
[13] = RAM pathway blockade in budding yeast – dse1pr::URA3 reporter, 5-FOA selection, pilot screen (AID 869;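 active = inhibition over a set limit, the all-compound mean plus 3 SD, in both replicate runs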;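 note: 0% = DMSO wells with no growth and 100% = 10 µM 1-NA-PP1 with full growth; RAM network block rescues cells from 5-FOA so hits raise OD615 growth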); settings: S. cerevisiae dse1pr::URA3 5-FOA growth, OD615, 2 d; at 10 µM; stronger effect = higher value; strain carries analog-sensitive mutant Cbk1 kinase
[14] = RAM signaling pathway blockade in yeast – S. cerevisiae, Pdr1DBD-CYC8 efflux-inhibited sensitized strain, primary screen (AID 1298;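 active = RAM network inhibition above 8.4% in each of two replicates, 3 SD over the compound average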;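 note: 0% = DMSO untreated cells without growth and 100% = 10 µM 1-NA-PP1 full growth; higher means more yeast growth rescued from 5-FOA killing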); settings: S. cerevisiae cbk1-as DSE1-URA3 strain, 5-FOA growth OD615, 2 d; at 50 µM; stronger effect = higher value
[15] = HUVEC growth inhibition – cell-based, human, primary screen (AID 575;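 active = viability at or below 30% in both replicate assays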;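 note: 100% = median of untreated cell wells with 0.1% DMSO on each plate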); settings: HUVEC proliferation, CellTiter-Glo luminescence, 72 h; at 10 µM; stronger effect = lower value
[16] = H69AR cells + 2 uM doxorubicin, measured here: viability with 2 uM doxorubicin, stronger effect = lower value
[17] = H69AR cells, compound alone cytotoxicity

Chain of Receptor tyrosine-protein kinase erbB-2 (Homo sapiens) (P04626 whole entry, looked up): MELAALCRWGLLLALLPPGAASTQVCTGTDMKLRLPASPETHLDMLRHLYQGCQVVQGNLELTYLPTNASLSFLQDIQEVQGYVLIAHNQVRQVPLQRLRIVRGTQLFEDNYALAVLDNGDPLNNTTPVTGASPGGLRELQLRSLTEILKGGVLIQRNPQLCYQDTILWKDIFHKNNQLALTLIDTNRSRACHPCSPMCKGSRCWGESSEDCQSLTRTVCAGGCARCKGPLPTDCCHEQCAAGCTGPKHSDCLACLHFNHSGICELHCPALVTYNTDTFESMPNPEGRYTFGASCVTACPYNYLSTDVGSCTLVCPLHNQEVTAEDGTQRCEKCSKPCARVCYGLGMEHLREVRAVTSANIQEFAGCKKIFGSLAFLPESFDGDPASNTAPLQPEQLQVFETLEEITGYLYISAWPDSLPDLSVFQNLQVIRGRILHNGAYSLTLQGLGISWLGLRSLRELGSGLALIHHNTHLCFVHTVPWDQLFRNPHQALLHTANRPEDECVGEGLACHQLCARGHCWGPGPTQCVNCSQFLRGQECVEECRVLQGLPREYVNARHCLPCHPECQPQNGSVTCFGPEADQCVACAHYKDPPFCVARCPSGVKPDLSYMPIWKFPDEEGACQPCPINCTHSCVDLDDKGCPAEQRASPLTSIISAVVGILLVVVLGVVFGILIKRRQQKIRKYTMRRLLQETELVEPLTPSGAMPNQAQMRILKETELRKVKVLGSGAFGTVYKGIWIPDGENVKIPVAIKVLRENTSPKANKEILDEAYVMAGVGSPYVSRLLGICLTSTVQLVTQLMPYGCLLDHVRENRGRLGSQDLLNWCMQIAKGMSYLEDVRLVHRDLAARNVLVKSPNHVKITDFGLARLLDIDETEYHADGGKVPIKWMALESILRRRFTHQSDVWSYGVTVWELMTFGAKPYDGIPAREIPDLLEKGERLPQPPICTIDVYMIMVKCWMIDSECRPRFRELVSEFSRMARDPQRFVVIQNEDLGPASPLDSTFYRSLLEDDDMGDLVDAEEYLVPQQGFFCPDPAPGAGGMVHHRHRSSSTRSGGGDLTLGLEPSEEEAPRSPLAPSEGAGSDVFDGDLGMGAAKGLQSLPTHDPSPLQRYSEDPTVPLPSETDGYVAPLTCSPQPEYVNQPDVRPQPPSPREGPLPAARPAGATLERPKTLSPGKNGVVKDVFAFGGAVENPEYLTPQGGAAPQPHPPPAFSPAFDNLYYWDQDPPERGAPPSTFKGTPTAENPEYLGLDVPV

Compound | viability [1] [%] | Her2 level [2] | viability [3] | viability [4] | differential viability (reversal) ([5]; H69AR cells + 2 uM doxorubicin) | viability [5, 16] [%] | viability [5, 17] [%] | inhibition [6] | inhibition [7] | growth inhibition [8] | growth inhibition [9] | viability increase [10] | viability [11] | viability [12] | inhibition [13] | RAM network inhibition [14] | viability [15]
Cc1cc(C)c2c(=O)n(CC(=O)NCCCN3CCN(c4ccccc4F)CC3)sc2n1 | 107 | 70.5% (inactive) | 107% (inactive) | 3.21% (active) | 2.02% (inactive) | 1.19 | 3.21 | -4.8% (inactive) | 10% (inactive) | 16.2% (inactive) | 7.71% (inactive) | -7.84% (inactive) | 3.95% (active) | 1.7% (active) | 1.52% (inactive) | 5% (inactive) | –
Cc1nc2ccccc2c2oc(C(=O)NCC3COc4ccccc4O3)cc12 (configuration not stated) | 103 | 58.5% (inactive) | 103% (inactive) | 88.4% (inactive) | 0.085% (inactive) | 88.3 | 88.4 | 0.13% (inactive) | 6.33% (inactive) | -0.145% (inactive) | -3.1% (inactive) | -1.89% (inactive) | 61.2% (inactive) | 70.8% (inactive) | 1.69% (inactive) | 3.41% (inactive) | –
Cc1ccccc1-c1nc(CN2CCC(C(=O)NC3CCN(Cc4ccccc4)CC3)CC2)c(C)o1 | 91 | 77.5% (inactive) | 91% (inactive) | 86.3% (inactive) | 7.26% (inactive) | 79 | 86.3 | -5.87% (inactive) | 3% (inactive) | -8.2% (inactive) | -3.5% (inactive) | -7.96% (inactive) | 6.4% (active) | 9.9% (active) | 1.26% (inactive) | 1.75% (inactive) | –
Cc1nonc1NC(=O)c1ccccc1Br | – | – | 101% (inactive) | 91.8% (inactive) | 4.93% (inactive) | 86.8 | 91.8 | -3.6% (inactive) | -1.64% (inactive) | -16.1% (inactive) | -8.82% (inactive) | 0.21% (inactive) | 93.7% (inactive) | 101% (inactive) | 2.3% (inactive) | -0.15% (inactive) | 95.8% (inactive)
O=C(CS(=O)(=O)c1cn(Cc2ccc(F)cc2)c2ccccc12)N1CCCCC1 | 92 | 88.5% (inactive) | 92% (inactive) | 99.9% (inactive) | 11.9% (inactive) | 88 | 99.9 | -5.68% (inactive) | -5.17% (inactive) | -24.1% (inactive) | -12.8% (inactive) | -3.63% (inactive) | 82.4% (inactive) | 82.9% (inactive) | 2.3% (inactive) | 5% (inactive) | –
Cc1ccc2nc(NC(=O)Cn3cc4c(n3)CCCCC4)sc2c1 | 91.5 | 106% (inactive) | 91.5% (inactive) | 93% (inactive) | -3.56% (inactive) | 96.6 | 93 | 0.51% (inactive) | -4.67% (inactive) | -4.68% (inactive) | 10.6% (inactive) | -3.78% (inactive) | 98.2% (inactive) | 97% (inactive) | 2.76% (inactive) | 3.93% (inactive) | –
OC1(c2cccc(C(F)(F)F)c2)CCN(c2ccc(-c3ccccc3)nn2)CC1 | 71.5 | 78.5% (inactive) | 71.5% (inactive) | – | -2.92% (inactive) | 61.9 | 59 | 0.27% (inactive) | 0.98% (inactive) | -3.31% (inactive) | -9.3% (inactive) | -8.34% (inactive) | 10.7% (active) | 46.8% (inactive) | 1.11% (inactive) | 5.46% (inactive) | 86.4% (inactive)
O=C(CSc1nnnn1-c1ccccc1)Nc1ccc(Cl)cc1 | – | – | 100% (inactive) | 89.7% (inactive) | 6.46% (inactive) | 83.2 | 89.7 | 2.13% (inactive) | 6% (inactive) | -4.88% (inactive) | 4.24% (inactive) | -3.86% (inactive) | 74% (inactive) | 76.8% (inactive) | 3.12% (inactive) | 2.55% (inactive) | 99.1% (inactive)
Cc1ccc(C)c(N2CCN(CCCNC(=O)Cn3cc4c(n3)CCC(C)C4)CC2)c1 (configuration not stated) | 90.5 | 78% (inactive) | 90.5% (inactive) | 26.6% (active) | -20.3% (inactive) | 46.9 | 26.6 | -1.54% (inactive) | -2.83% (inactive) | 6.12% (inactive) | 10.4% (inactive) | -6.04% (inactive) | 1.61% (active) | 2.81% (active) | 1.44% (inactive) | 0.11% (inactive) | –
O=C(Nc1nc(-c2ccncc2)cs1)C1COc2ccccc2O1 (configuration not stated) | 83.5 | 99.5% (inactive) | 83.5% (inactive) | – | 4.21% (inactive) | 60.6 | 64.8 | 0.51% (inactive) | -8% (inactive) | – | 33.5% (inactive) | -5.71% (inactive) | 85.3% (inactive) | 83.9% (inactive) | 0.095% (inactive) | 7.12% (inactive) | 67.2% (inactive)
Cc1oc(-c2cccc(Cl)c2)nc1CN1CCC(C(=O)N2CCN(c3ccccc3F)CC2)CC1 | – | – | 73% (inactive) | 32.3% (active) | -24.7% (inactive) | 57 | 32.3 | -1.6% (inactive) | -3.28% (inactive) | 0.125% (inactive) | 1.06% (inactive) | -7.78% (inactive) | 17.2% (active) | 10.2% (active) | 1.05% (inactive) | 6.04% (inactive) | 4.6% (active)
C(=N\n1cnnc1)/c1cccc(OCCOc2ccccc2)c1 | – | – | 76% (inactive) | 94.6% (inactive) | 4.15% (inactive) | 90.5 | 94.6 | -4.53% (inactive) | 2% (inactive) | -7.18% (inactive) | 13.9% (inactive) | 0.62% (inactive) | 89% (inactive) | 94.9% (inactive) | 1.81% (inactive) | 0.17% (inactive) | 96.2% (inactive)
COc1cc(C(=O)NCCc2ccc3c(c2)OCCO3)ccc1OCC(=O)N1CCOCC1 | – | – | 100% (inactive) | 93.3% (inactive) | 1.3% (inactive) | 92 | 93.3 | -5.95% (inactive) | -6.55% (inactive) | -14.7% (inactive) | -16% (inactive) | -2.17% (inactive) | 97.6% (inactive) | 96.3% (inactive) | 1.68% (inactive) | 1.5% (inactive) | 112% (inactive)
Clc1c(CSc2nc3ccccc3o2)nc2sccn12 | – | – | 116% (inactive) | 92.9% (inactive) | 13.2% (inactive) | 79.8 | 92.9 | -1.04% (inactive) | 2.95% (inactive) | -13.5% (inactive) | -9.04% (inactive) | -6.43% (inactive) | 77.3% (inactive) | 81% (inactive) | -0.115% (inactive) | -0.26% (inactive) | 82% (inactive)
O=C(Nc1ccc2c(c1)OCCO2)C1CCN(C(=O)c2ccc(F)cc2)CC1 | – | – | 90% (inactive) | 92.5% (inactive) | 5.68% (inactive) | 86.8 | 92.5 | -4.53% (inactive) | -4.55% (inactive) | -9.55% (inactive) | -4.03% (inactive) | -3.11% (inactive) | 92.3% (inactive) | 93% (inactive) | 0.685% (inactive) | 6.28% (inactive) | 94.9% (inactive)
CCOC(=O)N1CCN(C(=O)CN(C2CCCCC2)S(=O)(=O)c2ccc(F)cc2)CC1 | – | – | 113% (inactive) | 97.7% (inactive) | 5.98% (inactive) | 91.7 | 97.7 | -6% (inactive) | -4.36% (inactive) | -7.17% (inactive) | -5.59% (inactive) | 0.22% (inactive) | 99.8% (inactive) | 103% (inactive) | -0.815% (inactive) | 6.62% (inactive) | 97.3% (inactive)
COCCN1C=C(C(=O)OC)C(c2cc3c(cc2Br)OCO3)C(C(=O)OC)=C1 | – | – | 97% (inactive) | 84.5% (inactive) | 3.38% (inactive) | 81.2 | 84.5 | -4.13% (inactive) | -1.09% (inactive) | -12.8% (inactive) | -14.6% (inactive) | -1.16% (inactive) | 58.3% (inactive) | 58.6% (inactive) | 0.41% (inactive) | 0.62% (inactive) | 89.2% (inactive)
O=C(Nc1nc2c(s1)CCCC2)C1COc2ccccc2O1 (configuration not stated) | – | – | 103% (inactive) | 88.3% (inactive) | -10.7% (inactive) | 99 | 88.3 | -4.27% (inactive) | -5.25% (inactive) | -5.28% (inactive) | -7.76% (inactive) | 0.74% (inactive) | 90.3% (inactive) | 87% (inactive) | 0.75% (inactive) | 0.16% (inactive) | 63.1% (inactive)
Cc1ccc(S(=O)(=O)N(CC(=O)N2CCC(C(N)=O)CC2)Cc2ccc(F)cc2)cc1 | – | – | 93% (inactive) | 100% (inactive) | 11.3% (inactive) | 88.8 | 100 | -3.87% (inactive) | -3.45% (inactive) | -1.11% (inactive) | 2.36% (inactive) | -2.26% (inactive) | 97.5% (inactive) | 87.2% (inactive) | -0.07% (inactive) | 1.49% (inactive) | 110% (inactive)
COc1ccccc1N1CCN(C(=O)C2CCN(S(=O)(=O)c3ccc(F)cc3)CC2)CC1 | – | – | 73% (inactive) | 87.5% (inactive) | 6.62% (inactive) | 80.8 | 87.5 | -0.27% (inactive) | 8.55% (inactive) | -13.6% (inactive) | -1.89% (inactive) | -0.47% (inactive) | 81.2% (inactive) | 84% (inactive) | 1.03% (inactive) | 4.6% (inactive) | 70.8% (inactive)
CCOC(=O)Nc1c(O)ccc2oc(C)c(-c3ccccc3)c12 | – | – | 102% (inactive) | 99.8% (inactive) | 0.02% (inactive) | 99.8 | 99.8 | 0.26% (inactive) | 15.3% (inactive) | -15.4% (inactive) | -6.34% (inactive) | -2.89% (inactive) | 79.4% (inactive) | 80.9% (inactive) | 1.51% (inactive) | 3.9% (inactive) | 68.7% (inactive)
